p53 reactivation = mutant p53 re-activation in reporter cells; H1299 p53-A138V BP100-luciferase reporter, luminescence, 24 h; Potency, µM (doses to about 92.2 µM), without a hit: at the top dose activity change, positive = activation, actives largely listed as activators; hit rate 0.063% among 320,000; further: % of control where 0% means no effect; nearly all actives have a fitted effect of over 45% in size
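p53-null H1299 cells stably carrying temperature-sensitive p53-A138V and a BP100-luciferase reporter were pinned with compounds (4-point, 1:5 series) and held 24 hrs at 37 deg C. Luminescence was read 10 min after detection reagent.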
NPC1 promoter act = activators of NPC1 promoter | Huh7 NPC1 promoter luciferase reporter, 24 h | hit rate 2.4% among 320,000 | Potency, µM (titrated, usually from 9.22 µM), for inactives: at the highest dose activation, usual class: activators; further: % of control where 0% means no effect; nearly all actives have a fitted effect of over 60% in size
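Stable NPC1-promoter luciferase Huh7 line; cpd (DMSO) 24 h, 37 °C, 5% CO2; Amplite luciferase reagent 10 min RT; luminescence readout. qHTS format.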
Rab9 prom act = activates the Rab9 promoter; Potency, µM (highest dose often 9.22 µM), without a hit: at the highest dose activation, negative = inhibition, hits mostly activators; hit rate 2.8% among 320,000; AID 485297; Huh7 Rab9 promoter-luciferase reporter, luminescence, 24 h; further: % of control where 0% means no effect; nearly all actives have a fitted effect of over 60% in size
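Promoter activation is measured as luciferase luminescence in Huh7 cells stably transfected with a Rab9 promoter–luciferase construct, following 24 h compound exposure at 37 °C and 10 min reagent incubation at ambient temperature.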
ELG1 genotoxic = genotoxicity induction in ELG1-luciferase HEK293T cells; HEK293T ELG1-luciferase reporter, luminescence, 16 h; Potency, µM (top dose mostly 46 µM), inactives show at the top dose activity change, positive = activation, usual class: activators; hit rate 1.3% among 330,000; further: % of control where 0% means no effect; nearly all actives have a fitted effect of over 60% in size
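Step 1: seed 2,000 HEK293T ELG1-luciferase cells per well. Step 2: add compound or DMSO, incubate 16 hr at 37 °C. Step 3: ONE-Glo, 30 min at room temperature, read luminescence.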
SMN2 splice enh = increases expression of the SMN2 splice variant. Potency, µM (titrated, usually from 46.1 µM), without a hit: at the highest dose activity change, positive = activation, actives largely listed as activators. hit rate 2.8% among 210,000. AID 1458. HEK293 SMN2-luciferase splicing reporter, luminescence, 30-36 h; further: % of control where 0% means no effect; nearly all actives have a fitted effect of over 55% in size
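qHTS luciferase splicing reporter: luminescence rises when SMN2 exon 7 is included in transfected HEK293 cells. Compound exposure lasted 30-36 h at 37C, with 4.5 mM final sodium butyrate as control, followed by a ONE-Glo read.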
FLuc modulator = counter-screen for miR-21 project: firefly luciferase inhibitors or activators; P08659; purified FLuc, Km substrates, luminescence inhibition; Potency, µM (top dose mostly 57.5 µM), for inactives: at the top dose activity change, negative = inhibition, actives largely listed as inhibitors; hit rate 6.9% among 360,000;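 further: plate controls were vehicle for no effect and reference inhibitor for full effect; nearly all actives have a fitted effect of over 55% in size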
Target sequence (P08659 whole entry, looked up): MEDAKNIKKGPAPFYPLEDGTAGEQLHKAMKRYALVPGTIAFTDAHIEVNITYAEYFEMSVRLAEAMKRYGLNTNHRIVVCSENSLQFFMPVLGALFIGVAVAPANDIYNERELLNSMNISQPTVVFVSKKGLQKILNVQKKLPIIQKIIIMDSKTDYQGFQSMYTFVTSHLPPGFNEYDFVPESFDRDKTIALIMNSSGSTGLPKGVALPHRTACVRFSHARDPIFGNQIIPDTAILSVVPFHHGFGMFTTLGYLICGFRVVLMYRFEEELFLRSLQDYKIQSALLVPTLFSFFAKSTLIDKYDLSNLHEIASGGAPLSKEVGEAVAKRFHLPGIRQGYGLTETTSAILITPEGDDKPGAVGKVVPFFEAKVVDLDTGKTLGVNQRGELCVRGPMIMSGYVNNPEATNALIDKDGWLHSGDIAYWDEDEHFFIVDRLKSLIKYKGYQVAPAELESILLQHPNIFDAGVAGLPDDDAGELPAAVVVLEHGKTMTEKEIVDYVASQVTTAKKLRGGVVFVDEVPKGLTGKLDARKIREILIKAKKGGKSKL
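Purified P. pyralis luciferase (10nM final) with 10uM D-luciferin and 10uM ATP (Km levels) in 50mM Tris acetate pH 7.5, 10mM Mg acetate, 0.01% Tween-20, 0.05% BSA; qHTS 6-point titration, ~60 µM downward; luminescence read.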
* hit, by the source's call; ? = inconclusive; . = no result shown; [ ] = dose if it differs, or a comment. An excerpt weighted towards active compounds, which were near 7.3% of everything screened. The call rests on the fitted dose curve; in most records, active means well fitted curve in the direction sought with a large enough effect; inconclusive means small, poorly fitted or top-dose-only effect, or another doubt; inactive means no such curve, though single readings can be large; an effect the other way counts as inactive or inconclusive. Potency means the concentration at half of the fitted maximal effect.

SMILES	p53 reactivation	NPC1 promoter act	Rab9 prom act	ELG1 genotoxic	SMN2 splice enh	FLuc modulator
CCC1Oc2ccc(C)cc2N(CC(=O)NCc2ccc(OC)cc2)C1=O (centres undefined)	.	.	.	.	-2%	-14%
Cc1cc(-c2nnc(CSc3nnc(NC(=O)c4ccc(C(C)(C)C)cc4)s3)o2)ccc1[N+](=O)[O-]	7%	2.5µM*	?	?	.	1.7µM*
c1ccc(-c2nc3c4ccccc4ccn3c2CN2CCOCC2)cc1	?	-3%	12%	?	.	4.8µM*
C/C(=N\NC(=O)c1ccccc1F)c1cccc(NC(=O)c2ccc(C)cc2)c1	-6%	?	?	?	.	2.4µM*
O=C(NC1CCSc2ccccc21)c1ccccc1Br (centres undefined)	0%	?	29%	-4%	.	17µM*
O=C(NCc1ccc(F)cc1)c1cc2ccccc2o1	13%	5%	9%	4%	.	-12%
Cc1ccc(C)c(NC(=O)CSc2nc3nccnc3c(=O)n2CCc2c[nH]c3ccccc23)c1	.	.	.	.	.	-5%
O=C(CCCN1C(=O)/C(=C/c2ccc3c(c2)OCO3)SC1=S)Nc1ccc(C(=O)O)cc1	6%	-5%	3%	18%	.	8%
Cc1c(N=C=O)cccc1N=C=O	.	.	.	.	1%	.
Cc1csc(NC(=O)NCC2CCCC(CNC(=O)Nc3nc(C)cs3)C2)n1 (centres undefined)	18%	3.5µM*	20%	-1%	.	?
CCOc1ccc2nc(NC(=O)c3cccnc3)sc2c1	?	1.6µM*	0.89µM*	?	7.9µM*	1.5µM*
CC(=O)Nc1ccc(C(=O)COC(=O)Cc2ccsc2)c(F)c1	14%	.	.	1%	.	.
O=C(NCc1ccccc1)c1ccccc1-c1nc2ccccc2[nH]1	-2%	-4%	5%	0%	-25%	-3%
Cc1ccc(NC(=O)Cc2nnc(SCC(=O)Nc3ccc(N4CCOCC4)cc3)n2C)cc1	4%	2%	0%	5%	.	12µM*
Cc1nc2nc(-c3cccs3)cn2nc1C	?	1.4µM*	0.5µM*	?	14µM*	11µM*
O=C(O)c1cc(NC(=O)c2ccco2)cc(NC(=O)c2ccco2)c1	3%	-1%	-4%	0%	.	4%
Cc1ccc(CN(c2ccc(C(=O)Nc3ccc4c(c3)OCO4)cc2)S(C)(=O)=O)cc1	1%	-3%	-1%	-3%	-1%	-16%
O=C(N/N=C\c1ccc(F)cc1)c1ccc(Cn2cc(Br)c([N+](=O)[O-])n2)o1	7%	4%	-3%	3%	-14%	21µM*
Cc1c(Cl)cccc1NC(=O)CCS(=O)(=O)c1ccc2c(c1)CC(C)N2C(=O)C1CC1 (centres undefined)	.	.	.	.	.	-5%
C[C@@H]1OC(OC2C(OC3CC[C@@]4(C)C5CC=C6C7CC(C)(C)CC[C@@]7(C(=O)O)CCC6(C)C5(C)CCC4[C@]3(C)CO)OCC(O)C2O)C(O)C(O)C1O (some centres undefined)	.	.	.	.	2%	.
O=C(c1ccncc1)N1CCC2(CC1)CCN(c1ccccc1)CC2	.	.	.	.	-29%	.
Cn1c(SCC(=O)c2ccccc2)nnc1-c1ccncc1	5%	1%	-4%	3%	3%	-1%
CCc1ccc(S(=O)(=O)Nc2cccc(-c3ccc(N4CCCCC4)nn3)c2)s1	.	.	.	.	.	2.7µM*
Cn1c(SCc2ccccc2)nnc1-c1ccc2c(c1)OCO2	?	?	?	18µM*	22µM*	?
CCOC(=O)c1cccc(NC(=O)c2cnc3ccccc3n2)c1	?	?	2µM*	24%	.	17µM*
SMILES	p53 reactivation	NPC1 promoter act	Rab9 prom act	ELG1 genotoxic	SMN2 splice enh	FLuc modulator
Cc1ccc2nc(-c3ccc(NC(=O)CNC4CC4)cc3)sc2c1	-1%	0.63µM*	0.28µM*	?	2.2µM*	2.7µM*
Cc1ccccc1NC(=O)C(=O)NCC(c1ccc2c(c1)OCO2)N1CCN(c2ccccc2)CC1 (centres undefined)	.	.	.	.	.	-6%
Cc1onc(-c2ccccc2Cl)c1C(=O)Nc1nc2ccc(S(C)(=O)=O)cc2s1	6%	-1%	0%	-2%	1%	12µM*
COC(=O)c1cc(-c2ccc(Cl)cc2Cl)n[nH]1	4%	1%	-2%	?	21%	15µM*
CCn1c(C)csc1=NC(=O)c1ccccc1	?	17%	?	7%	-10%	19µM*
O=C(CCN1C(=O)S/C(=C/c2ccc(F)cc2)C1=O)Nc1ccc(O)c(C(=O)O)c1	-9%	-3%	1%	-1%	.	?
O=C(NCC(O)c1ccccc1)c1cccs1 (centres undefined)	15%	2.5µM*	?	?	.	17µM*
COc1cccc(C(=O)Nc2nc(C)cs2)c1	?	3.2µM*	2.5µM*	16%	11µM*	6.7µM*
Cc1ccc(S(=O)(=O)N2CCN(C(=O)CCC(=O)NCc3cccc(C(F)(F)F)c3)CC2)cc1	-5%	-3%	-2%	-9%	.	11%
Oc1c(C=Nc2ccc(Cl)cn2)sc2ccccc12	17%	?	?	5.8µM*	.	0.34µM*

Screening results (PubChem)
